Common to all, as to experiment: DAPPL (digital affinity profiling via proximity ligation, sequencing); 10 mM Tris-HCl pH 7.5, 50 mM NaCl, 1 mM DTT, 4% glycerol, room temperature, 30 min; GST-TFs on glutathione beads, 16-mer random dsDNA library, 0.1% formaldehyde crosslink after washing; high values mean tight binding
For assay [1], the target named is T1, FEV (Homo sapiens, UniProt Q99581 1-238).
T1 sequence: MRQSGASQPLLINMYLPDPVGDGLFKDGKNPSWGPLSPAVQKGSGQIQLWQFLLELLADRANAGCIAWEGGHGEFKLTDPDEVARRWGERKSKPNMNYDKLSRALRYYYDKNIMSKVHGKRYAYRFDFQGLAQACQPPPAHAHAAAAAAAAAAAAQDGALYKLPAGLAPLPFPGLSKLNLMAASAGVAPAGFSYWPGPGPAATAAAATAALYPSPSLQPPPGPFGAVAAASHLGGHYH
The note with it: protein: recombinant; tags: N-terminal GST; dsDNA, one strand shown. The gist of the method:
(§1)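 Beads coated with glutathione captured GST-fused human transcription factors that had been expressed in yeast, and the factors were then given DNA barcodes and pooled with a tag-only sample. The pools were incubated with 200 nmole of a random double-stranded 16-mer DNA library in Tris/NaCl/DTT/glycerol buffer for 30 min at room temperature, washed, crosslinked with 0.1% formaldehyde and proximity-ligated with BsaI/T4 ligase at 37 °C for 1 h. PCR amplification and Illumina NextSeq500 sequencing came last. Binding signal is each hexamer's read frequency for a factor divided by its frequency for the tag-only sample.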

Assay [2] concerns the target ETV5 (Homo sapiens, UniProt P41161 1-510). The note with it: protein: recombinant; tags: N-terminal GST; dsDNA, one strand shown. In outline:
as §1

In assay [3] the target is HSF1 (Homo sapiens, UniProt Q00613 1-529). The note with it: protein: recombinant; tags: N-terminal GST; chain copies: 3; dsDNA, one strand shown. The gist of the method:
as §1

Assay [4] concerns the target T2, SPIC (Homo sapiens, UniProt Q8N5J4 1-248).
T2 sequence: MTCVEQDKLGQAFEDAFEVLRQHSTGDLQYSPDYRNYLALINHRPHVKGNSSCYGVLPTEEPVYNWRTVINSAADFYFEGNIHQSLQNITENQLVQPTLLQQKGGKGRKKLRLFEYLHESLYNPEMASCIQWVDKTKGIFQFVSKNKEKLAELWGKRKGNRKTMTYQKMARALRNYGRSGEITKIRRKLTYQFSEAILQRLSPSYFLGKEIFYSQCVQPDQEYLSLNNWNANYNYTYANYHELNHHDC
The note with it: protein: recombinant; tags: N-terminal GST; dsDNA, one strand shown. In outline:
as §1

In assay [5] the target is ELF4 (Homo sapiens, UniProt Q99607 1-663). The note with it: protein: recombinant; tags: N-terminal GST; dsDNA, one strand shown. In outline:
as §1

The target in assay [6] is T3, ELK4 (Homo sapiens, UniProt P28324-2 1-405).
T3 sequence: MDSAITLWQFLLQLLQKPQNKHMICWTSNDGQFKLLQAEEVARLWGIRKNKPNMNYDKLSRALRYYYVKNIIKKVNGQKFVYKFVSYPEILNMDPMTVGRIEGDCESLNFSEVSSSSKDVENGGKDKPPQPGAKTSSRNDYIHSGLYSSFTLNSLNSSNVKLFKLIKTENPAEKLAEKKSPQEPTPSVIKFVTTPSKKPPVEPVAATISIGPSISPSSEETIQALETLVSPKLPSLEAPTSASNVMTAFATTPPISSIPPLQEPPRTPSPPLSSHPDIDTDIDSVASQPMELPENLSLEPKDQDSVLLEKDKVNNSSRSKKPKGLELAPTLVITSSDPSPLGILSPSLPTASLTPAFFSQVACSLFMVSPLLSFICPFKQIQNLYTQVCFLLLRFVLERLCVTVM
Particulars: protein: recombinant; tags: N-terminal GST; dsDNA, one strand shown. In outline:
as §1

Assay [7] has as its target T4, ETV2 (Homo sapiens, UniProt O00321 1-342).
T4 sequence: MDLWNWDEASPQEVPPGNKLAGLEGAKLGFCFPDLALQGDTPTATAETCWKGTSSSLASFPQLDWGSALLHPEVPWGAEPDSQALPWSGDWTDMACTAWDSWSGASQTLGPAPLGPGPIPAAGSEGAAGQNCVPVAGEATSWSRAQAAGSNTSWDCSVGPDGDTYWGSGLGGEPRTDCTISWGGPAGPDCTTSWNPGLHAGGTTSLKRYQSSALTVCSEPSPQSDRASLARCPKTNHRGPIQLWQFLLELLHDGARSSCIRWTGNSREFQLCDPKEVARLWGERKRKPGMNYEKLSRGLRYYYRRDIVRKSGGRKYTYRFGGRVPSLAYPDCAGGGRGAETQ
The note with it: protein: recombinant; tags: N-terminal GST; dsDNA, one strand shown. In outline:
as §1

Assay [8] concerns the target T5, ELF3 (Homo sapiens, UniProt P78545 1-371).
T5 sequence: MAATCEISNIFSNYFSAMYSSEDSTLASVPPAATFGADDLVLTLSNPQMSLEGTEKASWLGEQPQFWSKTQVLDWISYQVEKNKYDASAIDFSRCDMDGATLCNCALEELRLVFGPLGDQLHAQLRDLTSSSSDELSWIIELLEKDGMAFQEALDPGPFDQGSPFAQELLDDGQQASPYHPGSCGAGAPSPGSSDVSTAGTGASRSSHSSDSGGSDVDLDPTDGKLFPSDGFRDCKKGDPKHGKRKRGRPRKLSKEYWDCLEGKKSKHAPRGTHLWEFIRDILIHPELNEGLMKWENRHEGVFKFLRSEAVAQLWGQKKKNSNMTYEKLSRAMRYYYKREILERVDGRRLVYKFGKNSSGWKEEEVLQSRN
Particulars: protein: recombinant; tags: N-terminal GST; dsDNA, one strand shown. In outline:
as §1

Assay [9] concerns the target CRX (Homo sapiens, UniProt O43186 1-299). The note with it: protein: recombinant; tags: N-terminal GST; dsDNA, one strand shown. The gist of the method: as §1
For assay [10], the target named is ETV1 (Homo sapiens, UniProt P50549 1-477). The note with it: protein: recombinant; tags: N-terminal GST; dsDNA, one strand shown. The gist of the method: as §1
Sequence of ETV1 (P50549 whole entry): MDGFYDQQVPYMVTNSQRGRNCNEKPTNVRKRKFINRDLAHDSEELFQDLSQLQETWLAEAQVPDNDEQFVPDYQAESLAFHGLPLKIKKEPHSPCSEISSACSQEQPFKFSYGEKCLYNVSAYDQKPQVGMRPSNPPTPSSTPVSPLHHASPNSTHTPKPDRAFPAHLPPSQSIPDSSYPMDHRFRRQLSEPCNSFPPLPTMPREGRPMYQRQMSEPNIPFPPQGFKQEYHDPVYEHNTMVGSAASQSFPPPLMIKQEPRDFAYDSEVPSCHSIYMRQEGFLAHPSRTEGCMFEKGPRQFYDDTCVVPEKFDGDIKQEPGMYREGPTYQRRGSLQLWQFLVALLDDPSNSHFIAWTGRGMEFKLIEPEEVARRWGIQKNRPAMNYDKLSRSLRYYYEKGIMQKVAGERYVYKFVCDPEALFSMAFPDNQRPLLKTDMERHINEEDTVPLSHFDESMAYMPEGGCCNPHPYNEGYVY

Sequence of ELF4 (Q99607 whole entry): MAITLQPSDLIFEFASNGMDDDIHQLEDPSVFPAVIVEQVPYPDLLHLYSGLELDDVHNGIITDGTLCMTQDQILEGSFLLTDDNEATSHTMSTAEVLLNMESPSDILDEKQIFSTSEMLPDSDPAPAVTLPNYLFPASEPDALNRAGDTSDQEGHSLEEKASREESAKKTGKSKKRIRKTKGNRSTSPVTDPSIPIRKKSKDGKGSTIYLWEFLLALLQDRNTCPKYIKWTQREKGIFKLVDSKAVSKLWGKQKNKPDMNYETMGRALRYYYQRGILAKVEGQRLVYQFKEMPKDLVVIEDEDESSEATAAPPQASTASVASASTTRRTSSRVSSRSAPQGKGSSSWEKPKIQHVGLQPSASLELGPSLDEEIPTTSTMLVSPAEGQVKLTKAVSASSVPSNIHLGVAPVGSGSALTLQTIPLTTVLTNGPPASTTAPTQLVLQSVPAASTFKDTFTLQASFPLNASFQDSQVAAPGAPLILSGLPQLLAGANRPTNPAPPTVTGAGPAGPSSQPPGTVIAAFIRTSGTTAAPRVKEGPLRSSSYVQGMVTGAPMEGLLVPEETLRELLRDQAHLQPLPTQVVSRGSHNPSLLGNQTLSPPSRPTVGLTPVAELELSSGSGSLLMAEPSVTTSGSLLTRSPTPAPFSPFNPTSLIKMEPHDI
Sequence of CRX (O43186 whole entry): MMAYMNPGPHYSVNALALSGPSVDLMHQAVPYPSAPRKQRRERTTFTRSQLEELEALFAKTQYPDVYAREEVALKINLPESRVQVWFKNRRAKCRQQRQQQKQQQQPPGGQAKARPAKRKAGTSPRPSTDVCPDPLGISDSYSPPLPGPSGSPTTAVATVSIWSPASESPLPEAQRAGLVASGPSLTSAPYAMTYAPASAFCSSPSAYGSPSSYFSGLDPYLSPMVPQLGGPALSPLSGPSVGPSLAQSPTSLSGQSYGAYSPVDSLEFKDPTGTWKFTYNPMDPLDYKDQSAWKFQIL
Sequence of HSF1 (Q00613 whole entry): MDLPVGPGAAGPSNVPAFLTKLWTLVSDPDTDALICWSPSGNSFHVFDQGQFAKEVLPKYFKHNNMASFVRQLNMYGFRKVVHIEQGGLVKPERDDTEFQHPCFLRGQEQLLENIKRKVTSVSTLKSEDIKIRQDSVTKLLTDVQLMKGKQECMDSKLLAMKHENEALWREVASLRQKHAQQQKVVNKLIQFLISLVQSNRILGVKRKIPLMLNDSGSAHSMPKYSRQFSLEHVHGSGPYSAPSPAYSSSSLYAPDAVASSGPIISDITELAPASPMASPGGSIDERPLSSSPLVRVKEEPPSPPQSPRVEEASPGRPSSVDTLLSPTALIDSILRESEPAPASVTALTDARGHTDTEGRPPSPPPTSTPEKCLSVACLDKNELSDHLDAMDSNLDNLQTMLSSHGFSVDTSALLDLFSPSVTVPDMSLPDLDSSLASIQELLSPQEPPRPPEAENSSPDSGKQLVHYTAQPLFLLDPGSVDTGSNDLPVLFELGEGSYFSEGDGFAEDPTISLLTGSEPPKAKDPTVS
Sequence of ETV5 (P41161 whole entry): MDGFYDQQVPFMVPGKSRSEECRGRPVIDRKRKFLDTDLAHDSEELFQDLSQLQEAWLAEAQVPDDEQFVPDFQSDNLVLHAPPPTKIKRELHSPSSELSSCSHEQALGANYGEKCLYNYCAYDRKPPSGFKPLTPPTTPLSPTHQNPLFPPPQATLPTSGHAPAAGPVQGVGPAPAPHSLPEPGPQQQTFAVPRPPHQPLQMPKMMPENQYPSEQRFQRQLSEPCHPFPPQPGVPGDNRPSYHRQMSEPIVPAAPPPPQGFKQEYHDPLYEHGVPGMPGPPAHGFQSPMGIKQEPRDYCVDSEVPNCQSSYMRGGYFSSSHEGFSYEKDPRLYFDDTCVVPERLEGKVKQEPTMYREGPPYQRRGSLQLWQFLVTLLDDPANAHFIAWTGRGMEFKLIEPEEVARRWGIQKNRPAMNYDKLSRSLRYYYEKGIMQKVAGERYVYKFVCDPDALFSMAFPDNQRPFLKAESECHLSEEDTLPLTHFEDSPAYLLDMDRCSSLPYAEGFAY

Turning to TTTCGT, the binding signal in [1] was 1.35 fold enrichment (6-mer frequency, TF over GST control); in assay [2] it was 1.41 fold enrichment (6-mer frequency, TF over GST control); in assay [3] it was 1.48 fold enrichment (6-mer frequency, TF over GST control); in [4], 1.36 fold enrichment (6-mer frequency, TF over GST control); in assay [5], 1.34 fold enrichment (6-mer frequency, TF over GST control); in [6], 1.49 fold enrichment (6-mer frequency, TF over GST control). The binding signal in assay [7] was 1.32 fold enrichment (6-mer frequency, TF over GST control); in assay [8] it was 1.33 fold enrichment (6-mer frequency, TF over GST control); in assay [9], 1.43 fold enrichment (6-mer frequency, TF over GST control); in assay [10] it was 1.38 fold enrichment (6-mer frequency, TF over GST control).
For GTCTCA, the binding signal in assay [1] was 1.25 fold enrichment (6-mer frequency, TF over GST control); in assay [2] it was 1.4 fold enrichment (6-mer frequency, TF over GST control); in assay [3] it was 1.01 fold enrichment (6-mer frequency, TF over GST control); in assay [4], 1.4 fold enrichment (6-mer frequency, TF over GST control); in assay [5] it was 1.33 fold enrichment (6-mer frequency, TF over GST control); in assay [6], 1.34 fold enrichment (6-mer frequency, TF over GST control). The binding signal in [7] is 1.32 fold enrichment (6-mer frequency, TF over GST control); in assay [8], 1.48 fold enrichment (6-mer frequency, TF over GST control); in assay [9], 1.12 fold enrichment (6-mer frequency, TF over GST control); in [10] it was 1.24 fold enrichment (6-mer frequency, TF over GST control).
ACCTAA: the binding signal in [1] was 1.12 fold enrichment (6-mer frequency, TF over GST control); in [2], 1.22 fold enrichment (6-mer frequency, TF over GST control); in [3], 1.21 fold enrichment (6-mer frequency, TF over GST control); in assay [4], 1.21 fold enrichment (6-mer frequency, TF over GST control); in [5], 1.27 fold enrichment (6-mer frequency, TF over GST control); in assay [6] it was 1.13 fold enrichment (6-mer frequency, TF over GST control). Besides, the binding signal in [7] is 1.17 fold enrichment (6-mer frequency, TF over GST control); in assay [8], 1.2 fold enrichment (6-mer frequency, TF over GST control); in assay [9] it was 1.57 fold enrichment (6-mer frequency, TF over GST control); in [10], 1.18 fold enrichment (6-mer frequency, TF over GST control).
As to AATTTA, the binding signal in assay [1] was 1.16 fold enrichment (6-mer frequency, TF over GST control); in [2] it was 1.27 fold enrichment (6-mer frequency, TF over GST control); in assay [3], 1.44 fold enrichment (6-mer frequency, TF over GST control); in assay [4], 1.21 fold enrichment (6-mer frequency, TF over GST control); in assay [5], 1.21 fold enrichment (6-mer frequency, TF over GST control); in [6], 1.22 fold enrichment (6-mer frequency, TF over GST control). Also, the binding signal in assay [7] was 1.13 fold enrichment (6-mer frequency, TF over GST control); in assay [8] it was 1.36 fold enrichment (6-mer frequency, TF over GST control); in assay [9] it was 1.59 fold enrichment (6-mer frequency, TF over GST control); in [10] it was 1.22 fold enrichment (6-mer frequency, TF over GST control).
Take AATACT: the binding signal in [1] was 1.21 fold enrichment (6-mer frequency, TF over GST control); in assay [2], 1.27 fold enrichment (6-mer frequency, TF over GST control); in [3], 1.34 fold enrichment (6-mer frequency, TF over GST control); in assay [4] it was 1.25 fold enrichment (6-mer frequency, TF over GST control); in assay [5] it was 1.16 fold enrichment (6-mer frequency, TF over GST control); in assay [6] it was 1.24 fold enrichment (6-mer frequency, TF over GST control). For the same sequence, the binding signal in assay [7] is 1.36 fold enrichment (6-mer frequency, TF over GST control); in assay [8] it was 1.26 fold enrichment (6-mer frequency, TF over GST control); in assay [9], 1.47 fold enrichment (6-mer frequency, TF over GST control); in assay [10] it was 1.26 fold enrichment (6-mer frequency, TF over GST control).
Regarding CATACT, the binding signal in [1] is 1.27 fold enrichment (6-mer frequency, TF over GST control); in assay [2], 1.2 fold enrichment (6-mer frequency, TF over GST control); in assay [3], 1.2 fold enrichment (6-mer frequency, TF over GST control); in assay [4] it was 1.23 fold enrichment (6-mer frequency, TF over GST control); in [5], 1.35 fold enrichment (6-mer frequency, TF over GST control); in assay [6], 1.34 fold enrichment (6-mer frequency, TF over GST control). Besides, the binding signal in [7] is 1.47 fold enrichment (6-mer frequency, TF over GST control); in [8], 1.34 fold enrichment (6-mer frequency, TF over GST control); in assay [9], 1.24 fold enrichment (6-mer frequency, TF over GST control); in assay [10], 1.33 fold enrichment (6-mer frequency, TF over GST control).
Regarding TGGCAT, the binding signal in assay [1] was 1.3 fold enrichment (6-mer frequency, TF over GST control); in assay [2], 1.13 fold enrichment (6-mer frequency, TF over GST control); in assay [3], 1.26 fold enrichment (6-mer frequency, TF over GST control); in assay [4] it was 1.24 fold enrichment (6-mer frequency, TF over GST control); in [5], 1.18 fold enrichment (6-mer frequency, TF over GST control); in [6], 1.21 fold enrichment (6-mer frequency, TF over GST control). The binding signal in [7] was 1.37 fold enrichment (6-mer frequency, TF over GST control); in [8], 1.24 fold enrichment (6-mer frequency, TF over GST control); in assay [9] it was 1.21 fold enrichment (6-mer frequency, TF over GST control); in [10], 1.18 fold enrichment (6-mer frequency, TF over GST control).

The values above are taken from publication PMC7862700, “An all-to-all approach to the identification of sequence-specific readers for epigenetic DNA modifications on cytosine”.
